Data from PubChem BioAssay (EPA / NIEHS).
Inconclusive results are not listed. Active and inactive are the calls of the source. Rule for the calls, unless noted: active = hit-call score of the fitted dose curve at least 0.9, where 1 is the maximum; inactive = score below 0.9.

What was measured:
[1] = CCTE_Mundy_HCI_Cortical_Synap_Neur_Matur_BPCount: CCTE's Synaptogenesis and Neurite Maturation Assay in rat cortical cells for Branch Point Count, Mundy Lab (AID 2284211)
Procedure, shortened: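 HCI read-out of branch points from MAP2/synaptophysin/Hoechst immunofluorescence; rat cortical cultures, AraC DIV 5, dosing DIV 7, fixed DIV 12; fit in positive direction vs DMSO baseline.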

[2] = CCTE_Mundy_HCI_Cortical_NOG_NeuriteCount: CCTE's Neurite Outgrowth Assay in rat cortical cells for Neurite Count, Mundy Lab (AID 2284212);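 note: cells fixed about two days after chemical exposure began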
Procedure, shortened: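 Rat cortical primary cells; compound added 2 h post-plating, 1/10 dilution of working solution. Anti-betaIII-tubulin/AF488 ICC; ArrayScan neurite count vs DMSO.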

[3] = CCTE_Mundy_HCI_Cortical_NOG_NeuriteLength: CCTE's Neurite Outgrowth Assay in rat cortical cells for Neurite Length, Mundy Lab (AID 2284213)
Procedure, shortened: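 First, rat primary cortical cells were plated and, 2 h later, given test chemical as a 1/10 dilution. Finally, βIII-tubulin immunostaining enabled automated imaging of neurite length.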

[4] = CCTE_Mundy_HCI_Cortical_Synap_Neur_Matur_NeuriteLength: CCTE's Synaptogenesis and Neurite Maturation Assay in rat cortical cells for Neurite Length, Mundy Lab (AID 2284214)
Procedure, shortened: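 Neurite length quantified by automated high-content imaging of MAP2, synaptophysin and Hoechst staining. Rat cortical cells received chemical from DIV 7 to DIV 12 […], glial growth arrested by AraC at DIV 5; DMSO baseline.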

[5] = CCTE_Mundy_HCI_Cortical_Synap_Neur_Matur_NeuriteSpotCountPerNeuron: CCTE's Synaptogenesis and Neurite Maturation Assay in rat cortical cells for Neurite Spot Count per Neuron Count, Mundy Lab (AID 2284215)
Procedure, shortened: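 Developing rat cortical neurons, with glia suppressed by AraC, are exposed to chemicals from DIV 7 to DIV 12. Automated fluorescence imaging of MAP2-labelled neurites and synaptophysin puncta yields a count per neuron, normalised against DMSO wells.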

[6] = CCTE_Mundy_HCI_Cortical_Synap_Neur_Matur_SynapseCount: CCTE's Synaptogenesis and Neurite Maturation Assay in rat cortical cells for Synapse Count, Mundy Lab (AID 2284218)
Procedure, shortened: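 High-content imaging of synaptophysin puncta per MAP2-positive neuron (Hoechst nuclei) in rat cortical cells exposed DIV 7–12 after glial arrest with AraC at DIV 5; decrease relative to DMSO scored.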

[7] = CCTE_Mundy_HCI_hN2_NOG_NeuriteCount: CCTE's Neurite Outgrowth Assay in human hN2 cells for Neurite Count, Mundy Lab (AID 2284219; active = hit-call score of the fitted dose curve at least 0.9, where 1 is the maximum)
Procedure, shortened: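 In this morphology assay, hNP1-derived neurons received test chemical 2 h post-plating and were fixed two days later in warm paraformaldehyde/sucrose containing Hoechst 33342. Neurites, labelled by rabbit anti-βIII-tubulin (1:800) and Alexa Fluor-488 (1:500), were counted automatically.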

[8] = CCTE_Mundy_HCI_hN2_NOG_NeuriteLength: CCTE's Neurite Outgrowth Assay in human hN2 cells for Neurite Length, Mundy Lab (AID 2284220; active = hit-call score of the fitted dose curve at least 0.9, where 1 is the maximum)
Procedure, shortened: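 Read-out is neurite length from high-content imaging of βIII-tubulin/Alexa Fluor-488-labelled neurons, referenced to DMSO controls.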

[9] = CCTE_Mundy_HCI_hN2_NOG_NeuronCount: CCTE's Neurite Outgrowth Assay in human hN2 cells for Neuron Count, Mundy Lab (AID 2284221; active = hit-call score of the fitted dose curve at least 0.9, where 1 is the maximum)
Procedure, shortened: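 Read-out is the number of betaIII-tubulin-positive neurons imaged by automated high-content analysis, with DMSO as negative control.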

[10] = CCTE_Mundy_HCI_Cortical_Synap_Neur_Matur_NeuriteCount: CCTE's Synaptogenesis and Neurite Maturation Assay in rat cortical cells for Neurite Count, Mundy Lab (AID 2284222);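 note: exposure from day 7 to day 12 in vitro with readout at day 12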
Procedure, shortened: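 In this multiplexed morphology readout, rat primary cortical neurons are fixed at DIV 12 following dosing at DIV 7 and stained for MAP2, synaptophysin and nuclei. High-content image analysis yields neurite count.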

[11] = CCTE_Mundy_HCI_Cortical_Synap_Neur_Matur_CellBodySpotCount: CCTE's Synaptogenesis and Neurite Maturation Assay in rat cortical cells for Cell Body Spot Count, Mundy Lab (AID 2284223)
Procedure, shortened: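 Chemicals were applied to AraC-treated rat primary cortical cells at DIV 7 and measured at DIV 12. Fixed cells were labelled for MAP2, synaptophysin and nuclei, and high-content imaging gave cell body synaptophysin spot counts per neuron relative to DMSO.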

[12] = CCTE_Mundy_HCI_Cortical_NOG_BPCount: CCTE's Neurite Outgrowth Assay in rat cortical cells for Branch Point Count, Mundy Lab (AID 2284237)
Procedure, shortened: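 Measured 50.33 h after dosing, this morphology endpoint uses rat primary cortical cultures labelled for betaIII-tubulin. Branch points are quantified by high-content imaging, with DMSO as negative control and baseline.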

[13] = CCTE_Mundy_HCI_hNP1_Casp3_7: CCTE's Caspase-Glo 3/7 Assay in human neuroprogenitor cells for Apoptosis, Mundy Lab (AID 2284240)
Procedure, shortened: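 Luminescent caspase-3/7 readout, 26.5 h post-dose, in human neural progenitor cells from WA09 embryonic stem cells. Cells grew 40–44 h at 37 °C, 5% CO2 before chemical addition. Activity analysed as signal increase over DMSO baseline.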

[14] = CCTE_Mundy_HCI_hNP1_CellTiter: CCTE's Cell Titer-Glo 2 Assay in human neuroprogenitor cells for Viability, Mundy Lab (AID 2284241; active = hit-call score of the fitted dose curve at least 0.9, where 1 is the maximum)
Procedure, shortened: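 Viability read as luminescent ATP content (CellTiter-Glo, 30 min room temperature) twenty-four hours after dosing, relative to DMSO. Cells: WA09-derived hNP1 neuroprogenitors on poly-L-ornithine/laminin, plated 40 to 44 hours before chemical.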

[15] = CCTE_Mundy_HCI_Cortical_Synap_Neur_Matur_NeuronCount: CCTE's Synaptogenesis and Neurite Maturation Assay in rat cortical cells for Neuron Count, Mundy Lab (AID 2284242; active = hit-call score of the fitted dose curve at least 0.9, where 1 is the maximum)
Procedure, shortened: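 Neuron counts come from automated high-content imaging of Hoechst nuclei and MAP2/synaptophysin immunostaining at DIV 12, with loss of signal judged against DMSO. Cultures of rat cortical cells had glial growth arrested by AraC at DIV 5; chemical exposure began DIV 7.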

[16] = IUF_NPC2c_oligodendrocyte_migration_120hr: Leibniz Research Institute for Environmental Medicine (IUF) 120-hour Neural Progenitor Cell Migration Assay for Oligodendrocyte Migration (NPC2c) (AID 2284297);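 note: O4-positive oligodendrocyte migration distance divided by radial glia migration distance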
Procedure, shortened: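 Using fetal brain neural progenitor spheres differentiating in N2 medium at 37C, compounds were present for 120 h. Oligodendrocyte migration distance, normalized to radial glia migration, was measured from imaged O4 staining.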

[17] = IUF_NPC2a_radial_glia_migration_120hr: Leibniz Research Institute for Environmental Medicine (IUF) 120-hour Neural Progenitor Cell Migration Assay for Radial Glia Migration (NPC2a) (AID 2284298)
Procedure, shortened: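 Exposure of 0.3 mm primary hNPC spheres runs day 0 to 120 h with a half-volume medium change at day 3. Fixed cells get Hoechst staining; high-content analysis of nuclear positions yields radial glia migration distance per well, compared against DMSO controls.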

[18] = IUF_NPC2a_radial_glia_migration_72hr: Leibniz Research Institute for Environmental Medicine (IUF) 72-hour Neural Progenitor Cell Migration Assay for Radial Glia Migration (NPC2a) (AID 2284299)
Procedure, shortened: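 Radial glia migration (µm, sphere core edge to migration front, four directions averaged) from brightfield images at 72 h; hNPC spheres differentiating on PDL/laminin in N2 medium, compound exposure at 7 concentrations from plating.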

[19] = IUF_NPC2b_neuronal_migration_120hr: Leibniz Research Institute for Environmental Medicine (IUF) 120-hour Neural Progenitor Cell Migration Assay for Neuron Migration (NPC2b) (AID 2284300)
Procedure, shortened: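 Fetal human NPC spheres migrate on PDL/laminin during 120 h compound treatment; neuronal migration distance, glia-normalized, scored versus DMSO control.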

[20] = IUF_NPC3_neuronal_differentiation_120hr: Leibniz Research Institute for Environmental Medicine (IUF) 120-hour Neuronal Differentiation Assay (NPC3) (AID 2284301)
Procedure, shortened: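 hNPC spheres, PDL/laminin, DMEM/F12 3:1 + 1% N2, 37C, 5% CO2; 7 concentrations + solvent control, 5 d exposure, half-change day 3. Fix 120 h; TUBB3/Hoechst ICC, CNN neuron calling; % neurons vs nuclei, DMSO-normalized.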

[21] = IUF_NPC4_neurite_length_120hr: Leibniz Research Institute for Environmental Medicine (IUF) 120-hour Neuronal Morphology Assay for Neurite Length (NPC4) (AID 2284302)
Procedure, shortened: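 hNPC spheres (0.3 mm, fetal brain GW 16-19) on PDL/laminin, DMEM:F12 3:1 + 1% N2, 37C 5% CO2; 7 concs + solvent control, day 0-5, half medium change d3; fix 120 h, TUBB3 ICC, mean neurite length um vs DMSO.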

[22] = IUF_NPC5_oligodendrocyte_differentiation_120hr: Leibniz Research Institute for Environmental Medicine (IUF) 120-hour Oligodendrocyte Differentiation Assay (NPC5) (AID 2284304; active = hit-call score of the fitted dose curve at least 0.9, where 1 is the maximum;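 note: primary human fetal neural progenitor spheres plated to migrate and differentiate; share of O4-positive cells among Hoechst nuclei found by CNN image analysis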)
Procedure, shortened: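 After plating on poly-D-lysine/laminin, fetal-derived hNPC spheres differentiated for 120 h at 37C in compound-containing N2 medium, refreshed by half on day 3. O4 immunostaining over Hoechst nuclei in the migration zone gave oligodendrocyte percentage relative to DMSO.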

[23] = IUF_NPC2-5_cytotoxicity_72hr: Cytotoxicity Assessment at 72 hours in the Leibniz Research Institute for Environmental Medicine (IUF) Neural Progenitor Cell Migration and Differentiation Assay for Cytotoxicity (NPC2-5) (AID 2284306; active = hit-call score of the fitted dose curve at least 0.9, where 1 is the maximum;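 note: LDH release into supernatant measured by resorufin fluorescence marking membrane damage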)
Procedure, shortened: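 hNPC spheres (0.3 mm), PDL/laminin, DMEM/F12 3:1 + 1% N2; cpd from d0, 7 concs + SC, DMSO max 0.1%; half-medium refresh d3. Readout: supernatant LDH via resorufin fluorescence (RFU), 72 h; gain-of-signal fit.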

[24] = IUF_NPC2-5_cytotoxicity_120hr: Cytotoxicity Assessment at 120 hours in the Leibniz Research Institute for Environmental Medicine (IUF) Neural Progenitor Cell Migration and Differentiation Assay (NPC2-5) (AID 2284307; active = hit-call score of the fitted dose curve at least 0.9, where 1 is the maximum)
Procedure, shortened: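 Membrane-integrity loss is quantified by LDH in supernatant after five days of exposure of migrating, differentiating human fetal NPC spheres; seven serially diluted concentrations are tested with DMSO kept at or below 0.1%.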

[25] = IUF_NPC2-5_cell_number_120hr: Cell Number Assessment at 120 hours in the Leibniz Research Institute for Environmental Medicine (IUF) Neural Progenitor Cell Migration and Differentiation Assay (NPC2-5) (AID 2284308);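 note: count of Hoechst-stained nuclei in migration zone around plated human neural progenitor spheres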
Procedure, shortened: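 Seven-point serial dilutions plus solvent control were applied to plated 0.3 mm hNPC spheres at differentiation start, with medium half-replaced at day 3. Nuclei positive for Hoechst in the migration zone were enumerated at 120 h.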

[26] = IUF_NPC2-5_viability_120hr: Viability Assessment at 120 hours in the Leibniz Research Institute for Environmental Medicine (IUF) Neural Progenitor Cell Migration and Differentiation Assay (NPC2-5) (AID 2284312)
Procedure, shortened: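 Human fetal neural progenitor spheres (0.3 mm) plated on poly-D-lysine/laminin in N2 differentiation medium, exposed 120 h with half-medium refresh at day 3. Viability by alamar blue resazurin fluorescence; 7 concentrations, DMSO max 0.1%.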

[27] = IUF_NPC1_cytotoxicity_72hr: Cytotoxicity Assessment at 72 hours in the Leibniz Research Institute for Environmental Medicine (IUF) Neural Progenitor Cell Proliferation Assay (NPC1) (AID 2284332; active = hit-call score of the fitted dose curve at least 0.9, where 1 is the maximum;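 note: rising LDH signal means more cytotoxicity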)
Procedure, shortened: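 Cytotoxicity by LDH membrane-integrity assay on medium supernatants, fluorescence via resazurin reduction, after 3-day single exposure of primary hNPC spheres at 37C, pH 7.2-7.6 with growth factors. Fitted upward against baseline.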

Measured: outcome

C[C@H](CS)C(=O)N1CCC[C@H]1C(=O)O
inactive: all assays above
